Results from PubChem BioAssay AID1159580 (chemical genetic matrix, 2015).
The campaign covered roughly 5,500 compounds. About 2,000 (36%) were called active. Roughly 18% stayed inconclusive and do not appear here. No stated cut-off is given here; in the data, active means normalized growth mostly below about 0.91 (no sharp cut-off); inconclusive means no clear call, values can overlap the other calls; inactive means mostly above about 0.92. This is one part of the list.

Experiment: chemical genetic growth profiling, strain panel (AID 1159580);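 further: tested at 20 µM; growth read once vehicle control cultures reached saturation at 30 °C; 1 = growth at the plate median or of vehicle wells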
Settings: S. cerevisiae deletion strains, growth OD

Measured: normalized growth

COC(=O)c1ccc(Oc2c(C(F)(F)F)oc3cc(O)ccc3c2=O)cc1
inactive: locus YAR019C, strain CDC15, stronger effect = lower value 0.976 | locus YBL105C, strain PKC1, stronger effect = lower value 0.976 | locus YBR135W, strain CKS1, stronger effect = lower value 0.975 | locus YBR136W, strain MEC1, stronger effect = lower value 0.974 | locus YBR160W, strain CDC28, stronger effect = lower value 0.986 | locus YDL017W, strain CDC7, stronger effect = lower value 0.977 | locus YDL028C, strain MPS1, stronger effect = lower value 0.979 | locus YDL101C, strain DUN1, stronger effect = lower value 0.982 | locus YDL108W, strain KIN28, stronger effect = lower value 0.976 | locus YDL132W, strain cdc53, stronger effect = lower value 0.961 | locus YDL214C, strain PRR2, stronger effect = lower value 0.949 | locus YDR052C, strain DBF4, stronger effect = lower value 0.984 | locus YDR054C, strain cdc34, stronger effect = lower value 0.959 | locus YDR226W, strain ADK1, stronger effect = lower value 0.964 | locus YDR477W, strain SNF1, stronger effect = lower value 0.948 | locus YER123W, strain YCK3, stronger effect = lower value 0.924 | locus YER133W, strain GLC7, stronger effect = lower value 0.929 | locus YFL009W, strain cdc4, stronger effect = lower value 0.969 | locus YFL029C, strain CAK1, stronger effect = lower value 0.976 | locus YFR003C, strain YPI1, stronger effect = lower value 0.974 | locus YFR019W, strain FAB1, stronger effect = lower value 0.938 | locus YFR028C, strain CDC14, stronger effect = lower value 0.965 | locus YGR040W, strain KSS1, stronger effect = lower value 0.941 | locus YGR052W, strain FMP48, stronger effect = lower value 0.962 | locus YGR092W, strain DBF2, stronger effect = lower value 0.948 | locus YHR030C, strain SLT2, stronger effect = lower value 0.902 | locus YHR079C, strain IRE1, stronger effect = lower value 0.926 | locus YHR082C, strain KSP1, stronger effect = lower value 1.01 | locus YHR205W, strain SCH9, stronger effect = lower value 0.949 | locus YIL147C, strain SLN1, stronger effect = lower value 0.978 | locus YJL095W, strain BCK1, stronger effect = lower value 0.904 | locus YJL128C, strain PBS2, stronger effect = lower value 0.941 | locus YJL157C, strain FAR1, stronger effect = lower value 0.936 | locus YJR016C, strain ILV3, stronger effect = lower value 0.974 | locus YJR066W, strain TOR1 (second series), stronger effect = lower value 0.93 | locus YJR066W, strain TOR1, stronger effect = lower value 1.01 | locus YKL048C, strain ELM1, stronger effect = lower value 0.968 | locus YKL067W, strain YNK1, stronger effect = lower value 0.956 | locus YKL101W, strain HSL1, stronger effect = lower value 0.945 | locus YKL193C, strain SDS22, stronger effect = lower value 0.967 | locus YKL203C, strain TOR2, stronger effect = lower value 1.01 | locus YLR113W, strain HOG1, stronger effect = lower value 0.869 | locus YLR133W, strain CKI1, stronger effect = lower value 0.95 | locus YLR403W, strain SFP1, stronger effect = lower value 0.938 | locus YML070W, strain DAK1, stronger effect = lower value 0.934 | locus YMR001C, strain CDC5, stronger effect = lower value 0.972 | locus YMR205C, strain PFK2 (second series), stronger effect = lower value 0.969 | locus YMR277W, strain FCP1, stronger effect = lower value 0.978 | locus YNL006W, strain LST8, stronger effect = lower value 0.972 | locus YNL020C, strain ARK1, stronger effect = lower value 0.949 | locus YNL161W, strain CBK1, stronger effect = lower value 0.962 | locus YNL183C, strain NPR1, stronger effect = lower value 1.02 | locus YNL207W, strain RIO2, stronger effect = lower value 0.969 | locus YNL222W, strain SSU72, stronger effect = lower value 0.979 | locus YNL307C, strain MCK1 (second series), stronger effect = lower value 0.95 | locus YOL078W, strain AVO1, stronger effect = lower value 0.97 | locus YOL136C, strain PFK27, stronger effect = lower value 0.933 | locus YOR061W, strain CKA2, stronger effect = lower value 0.968 | locus YOR119C, strain RIO1, stronger effect = lower value 1.02 | locus YOR231W, strain MKK1, stronger effect = lower value 0.967 | locus YOR329C, strain SCD5, stronger effect = lower value 0.975 | locus YPL031C, strain PHO85, stronger effect = lower value 0.94 | locus YPL153C, strain RAD53, stronger effect = lower value 0.935 | locus YPL204W, strain HRR25, stronger effect = lower value 0.95 | locus YPL209C, strain IPL1, stronger effect = lower value 0.971 | locus YPL256C, strain CLN2, stronger effect = lower value 0.9 | locus YPR025C, strain CCL1, stronger effect = lower value 0.98 | locus YPR106W, strain ISR1, stronger effect = lower value 0.979 | locus YPR111W, strain DBF20, stronger effect = lower value 0.979 | strain NNK1, stronger effect = lower value 0.973 | strain TSCII, stronger effect = lower value 0.96
